Assay results reported in the supplement of paper PMC10849652.
The full data set covers some 7,900 targets. This sample favours those with a hit. About 0.6% of all pairs of compound and target were hits.

Tests used:
Assay in all cases: log2 fold change, soluble protein after heating vs DMSO (PISA); higher = thermal stabilisation; K562 cells, 10 uM, 30 min; active = over 0.2 and 3.5 SD of the protein, either way, in both replicates (recomputed)
IRAK-1-4 Inhibitor I = compound: C1COCCN1CCN2C3=CC=CC=C3N=C2NC(=O)C4=CC(=CC=C4)[N+](=O)[O-] [IRAK-1-4 Inhibitor I]
Summary of the method: (§1)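 K562 cells at 2×10^6 cells/mL were given 10 μM compound for 30 min. Aliquots then went through 3 min of heating across 48°C-58°C, were pooled, and were extracted in PBS with 0.5% NP-40 at 4°C, and the supernatant after 21,000xg for 90 min was quantified by TMTpro 16plex LC-MS/MS with channel sums equalised. Thermal stability relative to control samples, from duplicates, is given as log2 fold change.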

ibrutinib = compound: C=CC(=O)N1CCC[C@@H](n2nc(-c3ccc(Oc4ccccc4)cc3)c3c(N)ncnc32)C1 [ibrutinib]
Summary of the method: as §1

[1] = compound: CC(=O)c1cnc2ccc(-c3cc(Cl)c(O)c(Cl)c3)nc2c1N[C@H]1CC[C@H](CN(C)C)CC1
Summary of the method: as §1

ralimetinib = compound: CC(C)(C)Cn1c(N)nc2ccc(-c3[nH]c(C(C)(C)C)nc3-c3ccc(F)cc3)nc21 [ralimetinib]
Summary of the method: as §1

[2] = compound: CC(C)(O)CC(=O)NCCn1ccc2ncnc(Nc3ccc(Oc4cccc(C(F)(F)F)c4)c(Cl)c3)c21
Summary of the method: as §1

[3] = compound: CC(C)C1=C2N=C(C=C(N2N=C1)NCC3=CC=CC=C3)NCCCCCCN
Summary of the method: as §1

[4] = compound: CC(C)C[C@@H](C=O)NC(=O)[C@H](CC(C)C)NC(=O)[C@H](CC(C)C)NC(=O)OCc1ccccc1
Summary of the method: as §1

pinometostat = compound: CC(C)N(C[C@H]1O[C@@H](n2cnc3c(N)ncnc32)[C@H](O)[C@@H]1O)[C@H]1C[C@@H](CCc2nc3cc(C(C)(C)C)ccc3[nH]2)C1 [pinometostat]
Summary of the method: as §1

[5] = compound: CC1=C(C(CC(=O)N1)C2=CC=C(C=C2)C(F)(F)F)C(=O)NC3=C(C=C4C(=C3)C=NN4)F
Summary of the method: as §1

[6] = compound: CC1=C(C2=C(C=C1)C(=O)C3=CC=CC=C3N2CCCN)C
Summary of the method: as §1

[7] = compound: CC1=C(C=C(C=C1)NC(=O)C2=CC(=CC=C2)C(C)(C)C#N)NC3=CC4=C(C=C3)N=CN(C4=O)C
Summary of the method: as §1

[8] = compound: CC1=C(C=C(C=C1)NC(=O)C2=CC(=CC=C2)N(C)C)NC(=O)C3=CC=C(C=C3)O
Summary of the method: as §1

[9] = compound: CC1=CC=C(C=C1)SC2=C3C=C(SC3=CN=C2)C(=O)N
Summary of the method: as §1

[10] = compound: CC1=NC(=CC=C1)C2=C(N=C(N2)C(C)(C)C)C3=CC4=NC=CN=C4C=C3
Summary of the method: as §1

Nexturastat A = compound: CCCCN(Cc1ccc(C(=O)NO)cc1)C(=O)Nc1ccccc1 [Nexturastat A]
Summary of the method: as §1

vemurafenib = compound: CCCS(=O)(=O)Nc1ccc(F)c(C(=O)c2c[nH]c3ncc(-c4ccc(Cl)cc4)cc23)c1F [vemurafenib]
Summary of the method: as §1

[11] = compound: CCCS(=O)(=O)Nc1ccc(F)c(C(=O)c2c[nH]c3ncc(Cl)cc23)c1F
Summary of the method: as §1

[12] = compound: CCCc1cc(C)[nH]c(=O)c1CNC(=O)c1cc(-c2ccnc(N3CCN(C)CC3)c2)cc2c1cnn2C(C)C
Summary of the method: as §1

givinostat = compound: CCN(CC)Cc1ccc2cc(COC(=O)Nc3ccc(C(=O)NO)cc3)ccc2c1 [givinostat]
Summary of the method: as §1

barasertib = compound: CCN(CCCOc1ccc2c(Nc3cc(CC(=O)Nc4cccc(F)c4)[nH]n3)ncnc2c1)CCOP(=O)(O)O [barasertib]
Summary of the method: as §1

Measured: log2 fold change

WDCP (UniProt Q9H6R7)
UniProt Q9H6R7, sequence (Q9H6R7 whole entry, looked up): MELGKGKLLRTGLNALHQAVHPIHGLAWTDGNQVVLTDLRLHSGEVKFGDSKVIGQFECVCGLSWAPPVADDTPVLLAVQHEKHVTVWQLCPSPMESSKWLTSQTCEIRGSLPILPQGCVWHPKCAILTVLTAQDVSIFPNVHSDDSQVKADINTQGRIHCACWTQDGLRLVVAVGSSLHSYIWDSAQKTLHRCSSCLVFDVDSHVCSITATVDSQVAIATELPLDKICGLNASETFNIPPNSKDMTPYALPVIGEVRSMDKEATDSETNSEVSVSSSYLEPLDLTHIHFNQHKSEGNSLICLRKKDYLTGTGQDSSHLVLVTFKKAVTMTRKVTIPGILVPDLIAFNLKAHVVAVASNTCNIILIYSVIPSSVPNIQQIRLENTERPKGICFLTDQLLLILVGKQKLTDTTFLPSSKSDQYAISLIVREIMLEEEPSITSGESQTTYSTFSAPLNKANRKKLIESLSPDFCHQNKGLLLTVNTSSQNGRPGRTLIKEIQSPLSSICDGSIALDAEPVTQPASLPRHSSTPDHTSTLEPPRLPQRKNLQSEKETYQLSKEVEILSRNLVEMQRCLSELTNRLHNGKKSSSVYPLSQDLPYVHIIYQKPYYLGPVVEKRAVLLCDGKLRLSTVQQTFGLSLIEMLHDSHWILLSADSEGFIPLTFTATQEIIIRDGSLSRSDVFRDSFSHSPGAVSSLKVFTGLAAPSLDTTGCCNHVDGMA
inactive: IRAK-1-4 Inhibitor I -0.01 | ibrutinib -0.038 | [1] 0.078 | ralimetinib -0.006 | [2] -0.053 | [3] 0.032 | [4] 0.014 | pinometostat 0.076 | [5] 0.055 | [6] 0.023 | [7] 0.003 | [8] 0.013 | [9] -0.103 | [10] -0.023 | Nexturastat A 0.061 | vemurafenib -0.087 | [11] 0.025 | [12] -0.004 | givinostat 0.116 | barasertib -0.06

TXN2 (UniProt Q99757)
UniProt Q99757, sequence (Q99757 whole entry, looked up): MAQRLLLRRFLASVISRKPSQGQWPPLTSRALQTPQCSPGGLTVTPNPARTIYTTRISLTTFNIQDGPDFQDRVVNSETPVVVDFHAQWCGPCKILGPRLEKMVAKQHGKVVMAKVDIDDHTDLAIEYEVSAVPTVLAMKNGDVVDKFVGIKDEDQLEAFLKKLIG
inactive: IRAK-1-4 Inhibitor I 0.081 | ibrutinib 0.021 | [1] 0.072 | ralimetinib -0.093 | [2] 0.079 | [3] 0.086 | [4] -0.029 | pinometostat -0.048 | [5] 0.086 | [6] 0.041 | [7] -0.05 | [8] -0.018 | [9] -0.009 | [10] 0.036 | Nexturastat A 0.093 | vemurafenib 0.006 | [11] -0.048 | [12] 0.095 | givinostat -0.046 | barasertib 0.009

TRAPPC13 isoform 5 (UniProt A5PLN9)
UniProt A5PLN9, sequence (A5PLN9 whole entry, looked up): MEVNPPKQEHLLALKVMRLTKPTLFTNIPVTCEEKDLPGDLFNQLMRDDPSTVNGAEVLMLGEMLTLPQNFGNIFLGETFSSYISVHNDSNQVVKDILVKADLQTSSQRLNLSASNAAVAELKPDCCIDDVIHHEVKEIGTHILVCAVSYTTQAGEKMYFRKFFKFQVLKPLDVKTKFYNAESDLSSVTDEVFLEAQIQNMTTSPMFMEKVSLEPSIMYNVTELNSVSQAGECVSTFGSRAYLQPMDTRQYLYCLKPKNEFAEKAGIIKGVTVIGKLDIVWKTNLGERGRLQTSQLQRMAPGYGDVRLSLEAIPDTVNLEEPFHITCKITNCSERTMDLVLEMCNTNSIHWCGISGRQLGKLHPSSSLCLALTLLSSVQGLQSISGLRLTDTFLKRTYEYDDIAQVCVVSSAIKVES
inactive: IRAK-1-4 Inhibitor I -0.06 | ibrutinib -0.047 | [1] -0.121 | ralimetinib -0.048 | [2] -0.093 | [3] -0.014 | [4] 0.026 | pinometostat 0.033 | [5] -0.06 | [6] -0.047 | [7] 0.022 | [8] 0.008 | [9] 0.006 | [10] 0.043 | Nexturastat A 0.024 | vemurafenib 0.074 | [11] 0.113 | [12] 0.095 | givinostat 0.025 | barasertib 0.002

VPS37A (UniProt Q8NEZ2)
UniProt Q8NEZ2, sequence (Q8NEZ2 whole entry, looked up): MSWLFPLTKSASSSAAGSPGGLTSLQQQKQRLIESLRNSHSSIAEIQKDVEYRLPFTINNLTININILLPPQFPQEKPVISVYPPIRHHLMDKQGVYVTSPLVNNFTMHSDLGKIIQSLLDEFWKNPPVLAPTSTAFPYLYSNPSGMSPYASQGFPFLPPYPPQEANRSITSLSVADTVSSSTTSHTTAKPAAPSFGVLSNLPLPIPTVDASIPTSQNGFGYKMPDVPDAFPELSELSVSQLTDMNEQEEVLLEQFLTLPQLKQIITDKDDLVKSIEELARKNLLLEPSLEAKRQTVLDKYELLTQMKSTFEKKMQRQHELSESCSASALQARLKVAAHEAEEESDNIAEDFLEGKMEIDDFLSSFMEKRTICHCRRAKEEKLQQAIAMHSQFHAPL
inactive: IRAK-1-4 Inhibitor I 0.045 | ibrutinib -0.011 | [1] -0.07 | ralimetinib 0.053 | [2] -0.025 | [3] -0.143 | [4] 0.094 | pinometostat 0.045 | [5] -0.047 | [6] -0.066 | [7] -0.015 | [8] -0.171 | [9] 0.019 | [10] 0.001 | Nexturastat A -0.048 | vemurafenib 0.128 | [11] 0.054 | [12] 0.014 | givinostat 0.14 | barasertib 0.076

TMEM161B (UniProt Q8NDZ6)
UniProt Q8NDZ6, sequence (Q8NDZ6 whole entry, looked up): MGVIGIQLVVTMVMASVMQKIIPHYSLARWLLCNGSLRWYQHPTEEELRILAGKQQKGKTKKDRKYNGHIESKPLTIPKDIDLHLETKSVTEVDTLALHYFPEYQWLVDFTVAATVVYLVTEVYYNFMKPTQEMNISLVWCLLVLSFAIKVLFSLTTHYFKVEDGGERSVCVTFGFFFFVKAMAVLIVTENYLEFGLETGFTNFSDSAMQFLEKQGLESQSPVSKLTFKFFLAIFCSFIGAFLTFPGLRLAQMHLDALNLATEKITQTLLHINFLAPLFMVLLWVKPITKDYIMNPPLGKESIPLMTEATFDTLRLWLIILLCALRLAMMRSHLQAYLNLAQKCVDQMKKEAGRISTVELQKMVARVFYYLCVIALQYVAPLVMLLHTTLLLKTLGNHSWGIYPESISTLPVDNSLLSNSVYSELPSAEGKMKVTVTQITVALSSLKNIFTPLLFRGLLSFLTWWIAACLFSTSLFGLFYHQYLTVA
active: [2] -0.227
inactive: IRAK-1-4 Inhibitor I 0.06 | ibrutinib -0.039 | [1] 0.008 | ralimetinib -0.097 | [3] -0.052 | [4] 0.015 | pinometostat -0.002 | [5] -0.031 | [6] 0.022 | [7] 0.003 | [8] -0.012 | [9] 0.026 | [10] 0.008 | Nexturastat A -0.063 | vemurafenib 0.079 | [11] 0.053 | [12] 0.012 | givinostat 0.032 | barasertib -0.037

WEE1 (UniProt P30291)
UniProt P30291, sequence (P30291 whole entry, looked up): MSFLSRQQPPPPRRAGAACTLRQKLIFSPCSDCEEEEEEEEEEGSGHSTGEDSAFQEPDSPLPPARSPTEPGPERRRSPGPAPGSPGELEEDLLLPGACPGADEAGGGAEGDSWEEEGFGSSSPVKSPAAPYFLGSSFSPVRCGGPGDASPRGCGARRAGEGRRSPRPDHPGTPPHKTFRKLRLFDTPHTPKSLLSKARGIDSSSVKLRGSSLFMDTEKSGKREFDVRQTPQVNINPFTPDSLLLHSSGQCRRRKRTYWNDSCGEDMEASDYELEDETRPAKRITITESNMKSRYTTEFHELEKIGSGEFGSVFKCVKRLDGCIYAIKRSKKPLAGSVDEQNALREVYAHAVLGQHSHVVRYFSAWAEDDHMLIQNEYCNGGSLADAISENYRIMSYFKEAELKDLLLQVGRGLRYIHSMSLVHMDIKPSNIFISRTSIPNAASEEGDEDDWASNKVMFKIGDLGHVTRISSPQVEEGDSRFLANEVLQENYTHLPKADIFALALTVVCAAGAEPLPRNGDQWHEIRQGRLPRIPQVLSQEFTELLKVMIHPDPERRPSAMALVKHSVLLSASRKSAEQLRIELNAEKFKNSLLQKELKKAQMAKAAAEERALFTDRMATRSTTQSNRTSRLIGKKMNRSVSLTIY
active: [1] -1.1
inactive: IRAK-1-4 Inhibitor I 0.025 | ibrutinib 0.013 | ralimetinib 0.037 | [2] -0.034 | [3] -0.019 | [4] 0.296 | pinometostat 0.066 | [5] 0.05 | [6] 0.263 | [7] -0.037 | [8] 0.02 | [9] -0.304 | [10] -0.046 | Nexturastat A 0.322 | vemurafenib 0 | [11] 0 | [12] -0.137 | givinostat 0.037 | barasertib -0.005

VPS33A (UniProt Q96AX1)
UniProt Q96AX1, sequence (Q96AX1 whole entry, looked up): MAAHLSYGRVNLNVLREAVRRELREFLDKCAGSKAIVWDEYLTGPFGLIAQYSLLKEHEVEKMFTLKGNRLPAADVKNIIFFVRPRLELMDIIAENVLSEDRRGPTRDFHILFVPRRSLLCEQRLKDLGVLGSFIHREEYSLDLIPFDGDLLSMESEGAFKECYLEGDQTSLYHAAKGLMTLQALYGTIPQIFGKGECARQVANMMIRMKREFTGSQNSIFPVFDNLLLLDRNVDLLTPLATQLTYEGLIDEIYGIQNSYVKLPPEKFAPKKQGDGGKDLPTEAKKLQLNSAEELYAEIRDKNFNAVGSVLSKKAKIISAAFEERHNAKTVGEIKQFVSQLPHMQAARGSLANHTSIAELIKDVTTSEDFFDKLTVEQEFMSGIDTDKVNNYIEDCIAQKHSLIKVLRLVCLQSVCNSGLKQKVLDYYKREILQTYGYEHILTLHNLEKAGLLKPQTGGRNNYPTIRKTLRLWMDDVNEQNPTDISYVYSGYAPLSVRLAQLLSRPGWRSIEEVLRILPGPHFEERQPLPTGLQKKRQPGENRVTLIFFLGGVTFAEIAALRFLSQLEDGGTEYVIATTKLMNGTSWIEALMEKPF
active: [3] -0.299
inactive: IRAK-1-4 Inhibitor I -0.017 | ibrutinib -0.021 | [1] -0.001 | ralimetinib 0.048 | [2] -0.065 | [4] 0.054 | pinometostat 0.099 | [5] 0.035 | [6] 0.005 | [7] -0.013 | [8] -0.074 | [9] -0.016 | [10] -0.021 | Nexturastat A -0.024 | vemurafenib 0.003 | [11] 0.036 | [12] 0.04 | givinostat 0.058 | barasertib 0.068

TRAM1 (UniProt Q15629)
UniProt Q15629, sequence (Q15629 whole entry, looked up): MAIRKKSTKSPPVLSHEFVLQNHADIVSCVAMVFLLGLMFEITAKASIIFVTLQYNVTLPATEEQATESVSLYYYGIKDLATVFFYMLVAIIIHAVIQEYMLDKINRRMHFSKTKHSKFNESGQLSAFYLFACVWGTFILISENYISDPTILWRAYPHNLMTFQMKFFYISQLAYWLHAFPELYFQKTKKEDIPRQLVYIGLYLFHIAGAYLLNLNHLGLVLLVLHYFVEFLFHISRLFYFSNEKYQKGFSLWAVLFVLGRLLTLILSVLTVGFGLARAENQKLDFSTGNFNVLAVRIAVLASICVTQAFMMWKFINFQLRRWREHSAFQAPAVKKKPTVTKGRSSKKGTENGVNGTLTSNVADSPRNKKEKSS
active: [3] -0.889
inactive: IRAK-1-4 Inhibitor I -0.036 | ibrutinib -0.051 | [1] -0.032 | ralimetinib -0.014 | [2] -0.016 | [4] 0.012 | pinometostat -0.011 | [5] 0.016 | [6] 0.119 | [7] 0.024 | [8] -0.063 | [9] -0.006 | [10] 0.048 | Nexturastat A 0.005 | vemurafenib 0.027 | [11] 0.02 | [12] -0.101 | givinostat 0.028 | barasertib 0.015
